In assay [1] the target is Lysosomal acid glucosylceramidase (Homo sapiens) (UniProt P04062). Briefly: Glucocerebrosidase-p2 (AID 348; in the data active = potency below about 10 µM; note: potency is the fitted concentration of half-maximal effect). Conditions: purified GBA, blue fluorogenic substrate, 40 min. In short, it runs like this:
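Compounds titrated from 0.6 nM upwards against 0.2 nM enzyme in pH 5.9 citric acid/KH2PO4, taurocholate, tween-20; blue fluorogenic substrate 80 uM, 40 min room temperature, stopped and read Ex 365/Em 440 for AC50.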

Assay [2] can be described thus: AP1 Signaling Pathway (AID 357).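 Note: ME-180 reporter cells stimulated with EGF at its EC50 level; % is set by controls: 0 for no effect and ±100 for the full control effect.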 Conditions: ME-180 AP-1-bla reporter, EGF-induced, beta-lactamase ratio, 5 h; at 7.69 µM (top of the series) unless noted. In short, it runs like this:
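First, ME-180 AP-1-bla cells were cultured overnight at 37 °C in low-serum Opti-MEM. Next, titrated compounds with EC50 EGF were incubated 5 hours. Finally, CCF4 was added for 2.5 hours and the 460/530 nm ratio recorded.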

Assay [3] deals with Cytochrome P450 1A2 (Homo sapiens) (UniProt P05177). Briefly: p450-cyp1a2 (AID 410; calls by dose curve; note: potency is the fitted concentration of half-maximal effect;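 for activity change, negative = inhibition: -100% = full effect of reference inhibitor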). Conditions: recombinant CYP1A2, luciferin-ME demethylation, luminescence; series mostly up to 57 µM. In short, it runs like this:
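Inhibition was calculated relative to 57 uM furafylline (full inhibition). The reaction used human CYP1A2 at 20nM with Luciferin-ME at its Km, 100uM, driven by an NADPH-regenerating system for 60 min at room temperature.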

A short description of assay [4]: NFAT Signaling Pathway (AID 444).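 Note: carbachol stimulus at about its EC50 of 1 µM final; % is set by controls: 0 for no effect and ±100 for the full control effect.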 Conditions: Jurkat NFAT-bla M1, carbachol, beta-lactamase ratio, 5 h; at 7.69 µM (top of the series) unless noted. In short, it runs like this: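 Read-out: CCF4 FRET ratio (460 nm/530 nm) after 1 h RT dye loading, used for %activity and AC50 from titration series. Cells: Jurkat NFAT-β-lactamase/M1 line, treated with compound plus 1 uM carbachol for 5 h, 37 °C.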

The nature of assay [5]: Stat Signaling Pathway (AID 446).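 Note: ME-180 cervical cancer cells given 40 pM IL-6 alongside compound; SIE-controlled beta-lactamase reporter measured as 460/530 nm FRET emission ratio; % is set by controls: 0 for no effect and ±100 for the full control effect.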 Conditions: ME-180 (cervical carcinoma) SIE beta-lactamase reporter, IL-6 stimulated, 5 h; at 7.69 µM (top of the series) unless noted. Summed up:
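ME-180 SIE-bla cells; overnight plating; cpd + IL-6 40 pM, 5 h, 37 C; LiveBLAzer 2.5 h RT; 460/530 nm emission ratio. Normalized to 300 pM IL-6 and 125 nM JAK inhibitor controls.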

Assay [6] deals with Glucocorticoid receptor (Homo sapiens) (UniProt P04150). Briefly: GR-EFC Redistribution (AID 451; calls by dose curve; note: potency is the fitted concentration of half-maximal effect). Conditions: CHO-K1 GR-EFC translocation, beta-gal luminescence, 2 h. In short, it runs like this:
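Translocation of GR-ED fusion to nuclear EA restores b-gal, read by luminescence after 1 h room-temperature detection. Engineered CHO-K1 biosensor cells, 1,000/well, exposed 2 h at 37 C to titrations up to 46 uM final.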

Assay [7] addresses Mitogen-activated protein kinase 10 (Mus musculus) (UniProt Q61831). As to the kind of experiment: JNK3 AlphaScreen Assay (AID 530).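 Note: kinase came from lysate of stimulated human HepG2 cells; signal reports phosphorylation of biotinylated GST-cJun 1-79 at Ser73 with 10 µM ATP; % is set by controls: 0 for no effect and ±100 for the full control effect.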 Conditions: JNK3 lysate, c-Jun phosphorylation; series mostly up to 57.1 µM. In short, it runs like this: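 Room-temperature AlphaScreen kinase assay; pre-activated HepG2 lysate as JNK3 source, biotin-GST-cJun(1-79) substrate, 10 uM ATP, compound 15 min preincubation.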
On the technique in general: Alpha assays give light when donor and acceptor beads are brought close together.

For assay [8], the target named is 3',5'-cyclic-AMP phosphodiesterase 4B (Homo sapiens) (UniProt Q07343). As to the kind of experiment: qHTS Assay for Inhibitors of PDE-IV (AID 607; active = well fitted activation curve with a large enough effect in the main read-out, with a control signal flat, not every such curve was filed as active; note: % of control where 0% means no effect). Conditions: HEK293 ACTOne CNG channel cells, membrane potential fluorescence; series mostly up to 22.9 µM. Summed up:
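ACTOne HEK293 cells carry a modified cAMP-gated CNG channel and express endogenous PDE4; plated 1000 cells/well, compounds up to 22.9 uM final. Membrane-potential dye fluorescence (ex 535/em 590) was read; parental cells received 10 uM forskolin + 100 uM RO 20-1724.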
A general note: qHTS replaces the single test concentration by a dilution series.

The target in assay [9] is Cytochrome P450 3A4 (Homo sapiens) (UniProt P08684). As to the kind of experiment: qHTS Assay for Activators of Cytochrome P450 3A4 (AID 885; active = well fitted curve in the direction sought with a large enough effect; an effect the other way counts as inactive or inconclusive; note: nearly all actives have a fitted effect of over 65% in size). Conditions: recombinant CYP3A4, Luciferin-PPXE luminescence, 60 min; series mostly up to 57.1 µM. Summed up:
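20nM CYP3A4 + 25uM Luciferin-PPXE (=KM), 200mM KPO4; cpd 10 min RT; NADPH regen, 60 min RT; stop w/ detection buffer, 20 min; luminescence. Normalized to 57 uM ketoconazole.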

Assay [10] is described as follows: qHTS Assay for Lipid Storage Modulators (AID 1519; calls by dose curve). Conditions: Drosophila S3 cells, BODIPY lipid droplet/cell ratio, laser cytometry, cells loaded with oleic acid; for activity change, negative = inhibition: at 57.5 µM (top of the series). In short, it runs like this:
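Cells seeded at 5,000 per well were treated with compounds over a concentration series and loaded with oleic acid (400 uM, as added). Lipid droplet fluorescence (488 nm excitation, 500-530 nm channel) was read by laser-scanning cytometry and normalized to 20 uM Triacsin C.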

The nature of assay [11]: Primary qHTS for small molecule stabilizers of the endoplasmic reticulum resident proteome: Secreted ER Calcium Modulated Protein (SERCaMP) assay (AID 1508630; active = well fitted curve in the direction sought with a large enough effect; an effect the other way counts as inactive or inconclusive; note: % is set by controls: 0 for no effect and ±100 for the full control effect). Conditions: SH-SY5Y GLuc-SERCaMP (Gaussia luciferase released on ER calcium loss) secretion, thapsigargin, luminescence; series mostly up to 38.4 µM. Summed up:
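GLuc-SERCaMP-expressing SH-SY5Y cells, pretreated 16 h with compound, are challenged with thapsigargin to empty ER calcium stores; after 4 h, coelenterazine is added directly to the medium and luminescence is imaged.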

Assay [12] deals with Cytochrome P450 3A4 (Homo sapiens) (UniProt P08684). Briefly: qHTS Assay for Inhibitors and Substrates of Cytochrome P450 3A4 (AID 884; active = well fitted curve in the direction sought with a large enough effect; an effect the other way counts as inactive or inconclusive; note: potency is the fitted concentration of half-maximal effect; nearly all actives have a fitted effect of over 50% in size). Conditions: recombinant CYP3A4, Luciferin-PPXE luminescence; series mostly up to 57.1 µM. In short, it runs like this:
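20 nM human CYP3A4 with 25 uM Luciferin-PPXE (at KM) in 200 mM KPO4, preincubated 10 min with compound; NADPH regeneration started a 60 min RT reaction. Luciferin detected by luminescence, normalized to 57 uM ketoconazole as full inhibition.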

Assay [13] addresses Cytochrome P450 2C19 (Homo sapiens) (UniProt P33261). As to the kind of experiment: qHTS Assay for Inhibitors and Substrates of Cytochrome P450 2C19 (AID 899; active = well fitted curve in the direction sought with a large enough effect; an effect the other way counts as inactive or inconclusive; note: potency is the fitted concentration of half-maximal effect; nearly all actives have a fitted effect of over 60% in size). Conditions: recombinant CYP2C19, luciferin-H EGE luminescence; series mostly up to 57.1 µM. In short, it runs like this: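 Luminescence readout of luciferin formed from 10uM Luciferin-H EGE (KM level) by 5 nM CYP2C19 in 50mM KPO4. 60 min NADPH-driven reaction at 37C after 10 min compound preincubation; data scaled to 57uM ketoconazole inhibition.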

[14] abbreviates: measured here: cell count channel max response.
Where [15] appears, read: measured here: lipid channel max response.

This is an account of results in PubChem BioAssay (NCATS).

SMILES strings stand for the structures. Records with an inconclusive call do not appear. Active and inactive are the calls of the source. Unless noted, calls come from the whole dose curve; as a rule, active = well fitted curve in either direction with a large enough effect (not every such curve was filed as active); inconclusive = small, poorly fitted or top-dose-only effect, or another doubt; inactive = flat fitted curve, though single readings scatter.

Sequence of Cytochrome P450 1A2 (Homo sapiens) (P05177 whole entry, looked up): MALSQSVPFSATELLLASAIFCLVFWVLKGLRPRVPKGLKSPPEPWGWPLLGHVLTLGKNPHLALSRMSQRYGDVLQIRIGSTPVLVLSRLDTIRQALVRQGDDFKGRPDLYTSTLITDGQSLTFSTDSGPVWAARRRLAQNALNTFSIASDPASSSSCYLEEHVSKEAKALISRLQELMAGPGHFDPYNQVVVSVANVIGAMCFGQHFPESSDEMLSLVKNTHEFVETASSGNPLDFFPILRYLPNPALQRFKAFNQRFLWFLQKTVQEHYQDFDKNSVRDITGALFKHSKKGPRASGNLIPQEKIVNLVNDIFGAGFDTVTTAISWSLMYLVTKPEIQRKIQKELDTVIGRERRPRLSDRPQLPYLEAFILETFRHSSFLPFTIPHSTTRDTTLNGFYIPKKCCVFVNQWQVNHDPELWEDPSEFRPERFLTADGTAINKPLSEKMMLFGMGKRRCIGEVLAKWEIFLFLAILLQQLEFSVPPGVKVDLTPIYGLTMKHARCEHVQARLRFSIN
Sequence of Cytochrome P450 3A4 (Homo sapiens) (P08684 whole entry, looked up): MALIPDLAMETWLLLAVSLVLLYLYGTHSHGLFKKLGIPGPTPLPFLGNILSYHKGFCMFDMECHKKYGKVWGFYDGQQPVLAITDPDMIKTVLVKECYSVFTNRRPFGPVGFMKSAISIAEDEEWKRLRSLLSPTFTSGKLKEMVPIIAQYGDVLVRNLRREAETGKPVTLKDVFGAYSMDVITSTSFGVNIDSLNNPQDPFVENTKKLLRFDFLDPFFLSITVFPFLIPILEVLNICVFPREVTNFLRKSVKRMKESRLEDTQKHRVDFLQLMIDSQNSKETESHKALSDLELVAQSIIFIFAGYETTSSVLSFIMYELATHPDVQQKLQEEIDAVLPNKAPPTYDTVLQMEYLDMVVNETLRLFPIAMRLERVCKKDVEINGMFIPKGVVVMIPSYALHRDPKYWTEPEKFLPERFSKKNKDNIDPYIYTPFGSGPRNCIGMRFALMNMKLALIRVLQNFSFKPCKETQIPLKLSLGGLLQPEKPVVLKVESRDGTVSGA
Sequence of 3',5'-cyclic-AMP phosphodiesterase 4B (Homo sapiens) (Q07343 whole entry, looked up): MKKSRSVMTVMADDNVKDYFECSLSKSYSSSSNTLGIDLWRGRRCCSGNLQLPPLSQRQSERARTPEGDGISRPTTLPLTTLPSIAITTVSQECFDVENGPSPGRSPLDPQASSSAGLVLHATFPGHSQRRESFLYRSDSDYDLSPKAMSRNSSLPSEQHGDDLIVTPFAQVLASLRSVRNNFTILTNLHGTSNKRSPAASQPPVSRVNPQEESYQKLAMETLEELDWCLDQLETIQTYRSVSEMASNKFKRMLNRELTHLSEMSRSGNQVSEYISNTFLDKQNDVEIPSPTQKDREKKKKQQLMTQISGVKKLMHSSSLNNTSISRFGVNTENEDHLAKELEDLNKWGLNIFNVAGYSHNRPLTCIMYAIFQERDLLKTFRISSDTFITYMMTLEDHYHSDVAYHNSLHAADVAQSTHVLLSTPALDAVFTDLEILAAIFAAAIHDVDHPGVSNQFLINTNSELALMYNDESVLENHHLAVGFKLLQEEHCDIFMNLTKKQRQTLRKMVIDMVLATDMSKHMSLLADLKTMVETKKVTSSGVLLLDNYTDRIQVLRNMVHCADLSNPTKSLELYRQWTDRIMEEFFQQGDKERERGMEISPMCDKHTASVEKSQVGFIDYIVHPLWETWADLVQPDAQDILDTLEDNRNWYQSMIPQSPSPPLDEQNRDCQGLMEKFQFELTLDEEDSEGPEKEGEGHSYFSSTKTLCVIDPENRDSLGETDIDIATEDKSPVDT
Sequence of Glucocorticoid receptor (Homo sapiens) (P04150 whole entry, looked up, the tested form may be a part): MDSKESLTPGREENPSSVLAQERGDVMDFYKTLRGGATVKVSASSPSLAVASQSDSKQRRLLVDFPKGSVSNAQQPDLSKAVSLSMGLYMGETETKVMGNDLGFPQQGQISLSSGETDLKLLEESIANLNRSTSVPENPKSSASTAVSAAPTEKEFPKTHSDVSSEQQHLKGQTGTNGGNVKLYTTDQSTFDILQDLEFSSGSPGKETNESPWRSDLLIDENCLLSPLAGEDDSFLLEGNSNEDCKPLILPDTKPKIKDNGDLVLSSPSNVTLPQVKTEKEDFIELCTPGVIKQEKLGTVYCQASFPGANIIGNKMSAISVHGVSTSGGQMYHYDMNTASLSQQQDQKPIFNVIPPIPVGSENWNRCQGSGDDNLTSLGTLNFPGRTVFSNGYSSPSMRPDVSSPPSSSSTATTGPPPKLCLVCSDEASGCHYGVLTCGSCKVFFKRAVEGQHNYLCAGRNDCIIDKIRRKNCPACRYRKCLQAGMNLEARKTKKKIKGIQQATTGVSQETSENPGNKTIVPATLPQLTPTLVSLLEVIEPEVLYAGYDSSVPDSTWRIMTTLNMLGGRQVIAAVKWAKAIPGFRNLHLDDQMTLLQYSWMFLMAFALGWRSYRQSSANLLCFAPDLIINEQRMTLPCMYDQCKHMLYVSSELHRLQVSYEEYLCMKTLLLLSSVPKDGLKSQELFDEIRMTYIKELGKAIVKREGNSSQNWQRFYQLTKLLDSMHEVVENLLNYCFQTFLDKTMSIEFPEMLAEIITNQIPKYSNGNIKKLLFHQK
Sequence of Lysosomal acid glucosylceramidase (Homo sapiens) (P04062 whole entry, looked up): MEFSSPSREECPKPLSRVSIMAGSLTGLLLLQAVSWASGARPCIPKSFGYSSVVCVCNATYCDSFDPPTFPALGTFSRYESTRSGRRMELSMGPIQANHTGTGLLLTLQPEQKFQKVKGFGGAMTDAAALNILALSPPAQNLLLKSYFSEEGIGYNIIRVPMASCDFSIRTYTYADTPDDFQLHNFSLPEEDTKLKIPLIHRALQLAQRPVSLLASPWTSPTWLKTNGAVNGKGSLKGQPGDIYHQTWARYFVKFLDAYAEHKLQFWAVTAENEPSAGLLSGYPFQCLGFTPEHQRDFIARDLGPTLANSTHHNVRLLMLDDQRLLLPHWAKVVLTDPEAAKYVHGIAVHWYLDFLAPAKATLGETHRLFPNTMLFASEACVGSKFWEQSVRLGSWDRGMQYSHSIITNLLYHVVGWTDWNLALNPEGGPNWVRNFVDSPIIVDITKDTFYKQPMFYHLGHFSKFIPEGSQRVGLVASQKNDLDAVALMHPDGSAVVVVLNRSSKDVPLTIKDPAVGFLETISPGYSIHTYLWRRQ
Sequence of Cytochrome P450 2C19 (Homo sapiens) (P33261 whole entry, looked up): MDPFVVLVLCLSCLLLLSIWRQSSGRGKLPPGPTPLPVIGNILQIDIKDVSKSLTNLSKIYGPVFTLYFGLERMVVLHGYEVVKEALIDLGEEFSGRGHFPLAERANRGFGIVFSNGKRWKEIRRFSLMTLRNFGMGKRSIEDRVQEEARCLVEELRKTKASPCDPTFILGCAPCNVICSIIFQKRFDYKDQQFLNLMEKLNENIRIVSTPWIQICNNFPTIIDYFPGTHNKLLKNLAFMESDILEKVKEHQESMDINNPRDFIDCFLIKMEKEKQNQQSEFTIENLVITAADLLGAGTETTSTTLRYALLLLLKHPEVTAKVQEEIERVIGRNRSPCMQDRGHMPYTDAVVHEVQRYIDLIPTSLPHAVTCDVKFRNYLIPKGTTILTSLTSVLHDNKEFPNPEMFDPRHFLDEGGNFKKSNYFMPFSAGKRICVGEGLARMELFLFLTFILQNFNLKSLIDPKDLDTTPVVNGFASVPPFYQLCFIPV

For the compound `Cn1cccc1C(=O)N1CCC[C@@]2(CCN(Cc3ccc(C#N)cc3)C2)C1`, the Potency in assay [1] is > 11.4 µM (inactive); in assay [6], > 46 µM (inactive). Moreover, the results for the activity change, negative = inhibition in assay [2], in assay [4] and in [10] were -2.05% (inactive), -13.8% (inactive) and 4.84% (inactive), respectively. Besides, the Potency entry in [3], in [8], in assay [9] and in [11] was “inactive” each time. In addition, the activity, negative = inhibition in assay [5] was -3.28% (inactive). In [7], the outcome was inactive. For the same compound, the results for the max response in [10] (setting [14]) and in assay [10] (setting [15]) were 7.42% and 16.5%, respectively.

As to `O=C(c1ccncc1)N1CCC[C@@]2(CCN(c3ccccn3)C2)C1`, the Potency in assay [1] is > 11.4 µM (inactive); in [3], 20 µM (active); in [6] it was > 46 µM (inactive); in assay [12] it was 7.94 µM (active); in [13], 6.31 µM (active). In addition, the activity change, negative = inhibition in assay [2] is -20.6% (inactive); in assay [4] it was 6.17% (inactive); in assay [10] it was 4.35% (inactive). Further, the activity, negative = inhibition in assay [5] is -0.0595% (inactive). Further, the outcome in assay [7] was inactive. In addition, the Potency entry in assay [8], in [9] and in assay [11] was “inactive” throughout. Moreover, the max response in [10] (setting [14]) was found to be 14.4%; in [10] (setting [15]), 22.3%.

As for `O=C(c1cnccn1)N1CCC[C@@]2(CCN(Cc3nccs3)C2)C1`, the values for the Potency in assay [1] and in assay [6] were > 11.4 µM (inactive) and > 46 µM (inactive), respectively. Besides, the figures for the activity change, negative = inhibition in [2], in assay [4] and in [10] were -10.4% (inactive), 8.21% (inactive) and 4.59% (inactive), respectively. Moreover, the Potency entry in assay [3], in [8], in assay [9] and in assay [11] was “inactive” throughout. Further, the activity, negative = inhibition in [5] was -0.706% (inactive). In assay [7], the result was inactive. In addition, the max response in assay [10] (setting [14]) stood at 14.2%; in [10] (setting [15]), 20.9%.

Take `CS(=O)(=O)N1CCC[C@@]2(CCN(c3ccccn3)C2)C1`: the results for the Potency in assay [1] and in assay [6] were > 11.4 µM (inactive) and > 46 µM (inactive), respectively. Also, the activity change, negative = inhibition is -9.92% (inactive) in [2], -19.3% (inactive) in assay [4] and 2.29% (inactive) in assay [10]. Moreover, the Potency entry in [3], in assay [8], in [9] and in assay [11] was “inactive” in each case. In addition, the activity, negative = inhibition in assay [5] was -8.41% (inactive). Further, the compound was called inactive in assay [7]. Besides, the max response in assay [10] (setting [14]) is -1.27%; in [10] (setting [15]), 2.21%.

As for `FC(F)(F)c1cc(CN2CCCC3(CCNCC3)C2)cc(C(F)(F)F)c1`, the Potency in assay [1] is > 11.4 µM (inactive); in [6] it was > 46 µM (inactive). Further, the activity change, negative = inhibition is 2.64% (inactive) in assay [2], -4.7% (inactive) in [4] and 0.357% (inactive) in [10]. In addition, the Potency result in assay [3], in [8], in assay [9] and in [11] was “inactive” each time. In assay [5], the activity, negative = inhibition is 1.59% (inactive). Moreover, the result in assay [7] was inactive. The results for the max response in assay [10] (setting [14]) and in assay [10] (setting [15]) were -0.613% and 2.14%, respectively.

For `COc1ccc(C(=O)N2CCC3(CC2)CN(Cc2ccc(C#N)cc2)C3)cc1`, the figures for the Potency in assay [1] and in assay [6] were > 11.4 µM (inactive) and > 46 µM (inactive), respectively. Besides, the figures for the activity change, negative = inhibition in [2], in [4] and in [10] were 11% (inactive), -0.922% (inactive) and -3% (inactive), respectively. For the same compound, the Potency result in assay [3], in assay [8], in assay [9] and in assay [11] was “inactive” in each case. Moreover, the activity, negative = inhibition in [5] was 8.44% (inactive). The compound was called inactive in [7]. Also, the results for the max response in [10] (setting [14]) and in assay [10] (setting [15]) were 13.1% and 11.7%, respectively.

In the case of `CS(=O)(=O)N1CCC2(CCCN(c3ccccn3)C2)CC1`, the Potency in [1] is > 11.4 µM (inactive); in [3], 25.1 µM (active); in [6], > 46 µM (inactive). The results for the activity change, negative = inhibition in assay [2], in [4] and in assay [10] were -3.01% (inactive), 4.17% (inactive) and 2.39% (inactive), respectively. In addition, the activity, negative = inhibition in assay [5] is 7.37% (inactive). The outcome in assay [7] was inactive. The Potency result in assay [8], in assay [9] and in [11] was “inactive” each time. Moreover, the max response was 5.95% in [10] (setting [14]) and 15.6% in assay [10] (setting [15]).
